In PubChem BioAssay (Tox21):
Records with an inconclusive call do not appear. Active and inactive are the calls of the source. Unless noted, the call rests on the fitted dose curve.

Key:
[1] = Nuclear factor erythroid 2-related factor 2/antioxidant responsive element (Nrf2/ARE) small molecule agonists: qHTS cell viability counter screen in human keratinocytes (AID 1919968; active means well fitted curve in the direction sought with a large enough effect in the repeat runs; an effect the other way counts as inactive or inconclusive; further: nearly all actives have a fitted effect of over 55% in size)
How it was run: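 Parallel cytotoxicity read: KeratinoSens HaCaT cells, compound treatment 23 h, viability by CellTiter-Fluor fluorescence 1 h post-reagent.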

[2] = Nuclear factor erythroid 2-related factor 2/antioxidant responsive element (Nrf2/ARE) small molecule agonists: luciferase reporter gene qHTS assay in human keratinocytes (AID 1919969); further: nearly all actives have a fitted effect of over 35% in size
[3] = molecular target: Gonadotropin-releasing hormone receptor (Homo sapiens) (UniProt P30968); assay: Human gonadotropin-releasing hormone receptor (GnRHR) small molecule agonists, calcium flux assay in GnRHR-HEK293 cells (AID 1920063); further: nearly all actives have a fitted effect of over 35% in size
Chain of Gonadotropin-releasing hormone receptor (Homo sapiens) (P30968 whole entry, looked up): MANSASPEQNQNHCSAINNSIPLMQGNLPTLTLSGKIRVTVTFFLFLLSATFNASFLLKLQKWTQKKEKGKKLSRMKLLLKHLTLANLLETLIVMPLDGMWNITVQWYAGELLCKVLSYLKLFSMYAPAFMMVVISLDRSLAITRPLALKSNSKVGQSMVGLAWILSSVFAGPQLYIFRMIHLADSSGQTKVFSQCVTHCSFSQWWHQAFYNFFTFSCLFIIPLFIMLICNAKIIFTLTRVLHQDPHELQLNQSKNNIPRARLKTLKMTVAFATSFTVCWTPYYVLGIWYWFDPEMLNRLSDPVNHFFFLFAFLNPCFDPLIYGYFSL
How it was run: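 Calcium flux, agonist mode, human GnRHR stably integrated in HEK293; dye 1 h at 37 C before compound; Ex/Em=480/540 kinetic read, 3 min; 15 concentrations, triplicate.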

[4] = molecular target: KiSS-1 receptor (Homo sapiens) (UniProt Q969F8); assay: Human kisspeptin (KISS1R) small molecule agonists, calcium flux assay in KISS1R-HEK293 cells (AID 1920064; active means well fitted curve in the direction sought with a large enough effect in the repeat runs; an effect the other way counts as inactive or inconclusive)
Chain of KiSS-1 receptor (Homo sapiens) (Q969F8 whole entry, looked up): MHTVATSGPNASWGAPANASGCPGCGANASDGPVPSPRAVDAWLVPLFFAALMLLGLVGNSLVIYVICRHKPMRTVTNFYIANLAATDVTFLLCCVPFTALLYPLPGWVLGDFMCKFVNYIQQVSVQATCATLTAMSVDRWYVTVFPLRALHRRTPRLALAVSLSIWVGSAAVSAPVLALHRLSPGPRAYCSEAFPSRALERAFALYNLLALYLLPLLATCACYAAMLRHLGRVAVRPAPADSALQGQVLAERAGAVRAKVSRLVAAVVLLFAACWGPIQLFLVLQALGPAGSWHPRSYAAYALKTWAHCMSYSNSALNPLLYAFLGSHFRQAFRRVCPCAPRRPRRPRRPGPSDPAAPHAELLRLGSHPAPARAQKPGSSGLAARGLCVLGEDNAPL
How it was run: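 Triplicate 15-concentration series were applied to dye-loaded human KISS1R HEK293 cells, and agonist-evoked calcium fluorescence was captured for 3 min.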

[5] = G protein-coupled receptor (GPCR) small molecule agonists, calcium flux assay: HEK293 wild type cell line counter screen (AID 1920065)
How it was run: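 Non-specific calcium responders were flagged by adding DMSO-dissolved compounds to dye-loaded cells and reading 480/540 nm fluorescence each second for 3 min; ATP served as positive control.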

[6] = p53 small molecule agonists, cell-based qHTS assay with human liver microsomes (AID 1963577);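 further: p53 response element beta-lactamase reporter cells with liver microsomes plus NADPH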
How it was run: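 16 h, 37 C exposure of p53RE-bla cells to compounds with human liver microsomes and NADPH (0.5 mg/mL final each); detection via LiveBLAzer mixture, 2 h dark at room temperature.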

[7] = p53 small molecule agonists, cell-based qHTS assay with rat liver microsomes (AID 1963578)
How it was run: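 With rat liver microsomes and NADPH present (0.5 mg/mL final each), p53RE-bla cells are treated with compound for 16 h at 37 C. LiveBLAzer detection mixture is then applied for 2 h at room temperature in the dark.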

[8] = p53 small molecule agonists, cell-based qHTS assay with human liver microsomes: qHTS cell viability counter screen (AID 1963579); further: nearly all actives have a fitted effect of over 45% in size
How it was run: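 In this multiplexed counter screen, the reporter plates were subsequently treated with CellTiter-Glo so that cell viability, reflected by luminescence, could be recorded for p53RE-bla cells dosed 16 h with compounds under microsomal activation (HLM and NADPH).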

[9] = p53 small molecule agonists, cell-based qHTS assay with rat liver microsomes: qHTS cell viability counter screen (AID 1963580); further: nearly all actives have a fitted effect of over 45% in size
How it was run: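 Cytotoxicity counter screen: intracellular ATP read by CellTiter-Glo luminescence in the p53 reporter wells. HCT-116 p53RE-bla cells were treated for 16 h at 37 C alongside rat liver microsomes and NADPH, each 0.5 mg/mL final.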

[10] = p53 small molecule agonists, cell-based qHTS assay: qHTS cell viability counter screen (AID 1963581); further: nearly all actives have a fitted effect of over 45% in size
How it was run: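 Multiplexed with the reporter read, a CellTiter-Glo step (30 min, room temperature) gauges ATP-based viability of HCT-116 p53RE-bla cells after 16 h compound incubation at 37 C.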

[11] = p53 small molecule agonists, cell-based qHTS assay (AID 1963582; active means well fitted activation curve with a large enough effect in the signal ratio in the repeat runs, not every such curve was filed as active; the % refers to the signal ratio)
How it was run: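 Beta-lactamase reporter cells (p53RE-bla) treated with compounds for 16 h at 37 C; FRET substrate, 2 h, room temperature; fluorescence intensity.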

[12] = molecular target: 5-hydroxytryptamine receptor 2A (Homo sapiens) (UniProt P28223); assay: 5-hydroxytryptamine receptor 2A (HTR2A) small molecule antagonists, cell-based qHTS assay (AID 1963586); further: nearly all actives have a fitted effect of over 45% in size; further: potency means the concentration at half of the fitted maximal effect
Chain of 5-hydroxytryptamine receptor 2A (Homo sapiens) (P28223 whole entry, looked up): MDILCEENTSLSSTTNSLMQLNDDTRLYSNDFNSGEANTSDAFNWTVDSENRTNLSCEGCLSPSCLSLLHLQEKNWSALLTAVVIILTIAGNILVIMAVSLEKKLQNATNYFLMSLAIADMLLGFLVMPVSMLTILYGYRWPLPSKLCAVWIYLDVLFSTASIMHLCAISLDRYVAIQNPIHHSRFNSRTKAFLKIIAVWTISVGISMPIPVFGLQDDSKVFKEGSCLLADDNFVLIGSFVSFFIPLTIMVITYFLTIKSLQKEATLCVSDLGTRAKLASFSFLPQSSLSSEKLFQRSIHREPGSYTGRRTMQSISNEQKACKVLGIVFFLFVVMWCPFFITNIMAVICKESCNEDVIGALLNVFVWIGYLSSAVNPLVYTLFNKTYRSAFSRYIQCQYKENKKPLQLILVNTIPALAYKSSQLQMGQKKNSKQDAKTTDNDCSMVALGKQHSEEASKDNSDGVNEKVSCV
How it was run: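 CHO cells stably expressing human HTR2A were plated for 18 h at 37 C, then loaded with calcium dye for 1 h. Compounds were preincubated 5 min at room temperature before DOI (4 nM solution) was added. Kinetic fluorescence was read for 3 min.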

[13] = molecular target: 5-hydroxytryptamine receptor 2A (Homo sapiens) (UniProt P28223); assay: 5-hydroxytryptamine receptor 2A (HTR2A) small molecule agonists, cell-based qHTS assay (AID 1963587); further: nearly all actives have a fitted effect of over 30% in size
How it was run: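 Kinetic calcium-flux fluorescence (2 min, 1 sec intervals) after compound addition in agonist mode. HTR2A-CHO cells were cultured 18 h, then dye-loaded 1 h at 37 C.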

[14] = molecular target: Muscarinic acetylcholine receptor M1 (Homo sapiens) (UniProt P11229); assay: Cholinergic receptor muscarinic 1 (CHRM1) small molecule antagonists, cell-based qHTS assay (AID 1963588); further: nearly all actives have a fitted effect of over 40% in size
Chain of Muscarinic acetylcholine receptor M1 (Homo sapiens) (P11229 whole entry, looked up): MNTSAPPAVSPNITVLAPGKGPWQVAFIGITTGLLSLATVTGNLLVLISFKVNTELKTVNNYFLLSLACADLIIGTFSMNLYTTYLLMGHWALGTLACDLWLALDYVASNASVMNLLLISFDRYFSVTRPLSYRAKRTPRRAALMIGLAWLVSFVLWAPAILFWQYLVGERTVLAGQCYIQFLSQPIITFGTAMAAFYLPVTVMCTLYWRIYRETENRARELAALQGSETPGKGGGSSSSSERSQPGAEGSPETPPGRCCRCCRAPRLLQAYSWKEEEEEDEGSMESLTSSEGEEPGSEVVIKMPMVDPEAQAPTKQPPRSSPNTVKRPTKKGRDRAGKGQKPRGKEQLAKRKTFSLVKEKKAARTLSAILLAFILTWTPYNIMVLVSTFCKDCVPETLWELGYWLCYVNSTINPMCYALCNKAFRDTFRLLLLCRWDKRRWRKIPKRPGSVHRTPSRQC
How it was run: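 Compounds were tested at 15 concentrations in three independent runs. Dye-loaded CHRM1-CHO cells were exposed 5 min at room temperature before stimulation by acetylcholine added at 50nM. Intracellular calcium was read kinetically on FDSS for 3 min.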

[15] = molecular target: Muscarinic acetylcholine receptor M1 (Homo sapiens) (UniProt P11229); assay: Cholinergic receptor muscarinic 1 (CHRM1) small molecule agonists, cell-based qHTS assay (AID 1963589); further: nearly all actives have a fitted effect of over 35% in size
How it was run: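 qHTS, 15-point titration, 3 independent runs: compounds pin-transferred onto dye-loaded CHRM1-CHO cells (human M1), calcium fluorescence followed every second to detect agonism.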

[16] = cAMP Responsive Elements (CRE) small molecule agonists, cell-based qHTS assay (AID 1963590)
How it was run: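 Quantitative HTS for CRE agonists: HEK 293T CRE-bla cells, overnight plating, 3 h compound incubation at 37 C/5% CO2, then 2 h room-temperature LiveBLAzer B/G FRET substrate loading.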

[17] = cAMP Responsive Elements (CRE) small molecule antagonists, cell-based qHTS assay (AID 1963591; active means well fitted inhibition curve with a large enough effect in the signal ratio in the repeat runs, not every such curve was filed as active; the % refers to the signal ratio)
How it was run: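 Fluorescence intensity from cleaved LiveBLAzer B/G substrate (2 h, room temperature) quantified CRE-bla activity in HEK 293T cells exposed 3 h to compound with 0.25 uM final NKH477.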

[18] = molecular target: Beta-2 adrenergic receptor (Homo sapiens) (UniProt P07550); assay: Adrenergic beta2 receptor (ADRB2) small molecule antagonists, cell-based qHTS assay (AID 1963592); further: series mostly up to about 92 µM; nearly all actives have a fitted effect of over 50% in size
Chain of Beta-2 adrenergic receptor (Homo sapiens) (P07550 whole entry, looked up): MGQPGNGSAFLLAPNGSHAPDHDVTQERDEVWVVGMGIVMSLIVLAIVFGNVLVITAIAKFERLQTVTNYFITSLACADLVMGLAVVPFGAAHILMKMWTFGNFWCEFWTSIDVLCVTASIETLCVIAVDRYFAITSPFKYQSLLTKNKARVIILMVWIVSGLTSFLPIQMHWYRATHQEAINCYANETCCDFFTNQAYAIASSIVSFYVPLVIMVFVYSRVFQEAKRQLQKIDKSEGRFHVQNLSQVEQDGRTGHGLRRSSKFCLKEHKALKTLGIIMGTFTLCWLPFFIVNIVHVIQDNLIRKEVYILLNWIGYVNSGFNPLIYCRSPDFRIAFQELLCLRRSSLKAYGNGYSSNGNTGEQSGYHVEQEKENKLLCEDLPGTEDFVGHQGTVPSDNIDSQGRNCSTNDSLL
How it was run: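 Assay format: CHO-ADRB2 cells, 18-20hr seeding at 37C/5% CO2, then compound plus 1nM isoproterenol agonist mix for 0.5hr RT. Homogeneous time-resolved fluorescence cAMP detection after 1hr, expressed as 665/615 nm ratio.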

[19] = molecular target: D(2) dopamine receptor (Homo sapiens) (UniProt P14416); assay: Dopamine D2 receptor (DRD2) small molecule agonists, cell-based qHTS assay (AID 1963594); further: nearly all actives have a fitted effect of over 35% in size
Chain of D(2) dopamine receptor (Homo sapiens) (P14416 whole entry, looked up): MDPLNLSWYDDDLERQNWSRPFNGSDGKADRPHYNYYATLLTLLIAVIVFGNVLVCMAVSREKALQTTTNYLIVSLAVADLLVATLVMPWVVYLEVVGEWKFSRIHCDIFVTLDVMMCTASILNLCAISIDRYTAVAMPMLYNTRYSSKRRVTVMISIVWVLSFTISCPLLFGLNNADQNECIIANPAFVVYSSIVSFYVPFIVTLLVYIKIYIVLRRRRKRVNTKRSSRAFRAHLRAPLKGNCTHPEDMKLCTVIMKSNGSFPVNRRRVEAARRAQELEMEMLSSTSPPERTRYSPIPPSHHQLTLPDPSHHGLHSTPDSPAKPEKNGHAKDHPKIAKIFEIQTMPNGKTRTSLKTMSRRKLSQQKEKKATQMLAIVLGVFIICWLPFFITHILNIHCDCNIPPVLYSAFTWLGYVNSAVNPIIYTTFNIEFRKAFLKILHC
How it was run: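 cAMP accumulation in DRD2-HEK293 cells measured by HTRF after 1 h detection; compounds added 10 min before NKH477 (200nM […]) forskolin-analogue stimulation, 30 min at room temperature, with Ro20-1724 present at 0.1 mM final.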

[20] = molecular target: D(2) dopamine receptor (Homo sapiens) (UniProt P14416); assay: Dopamine D2 receptor (DRD2) small molecule antagonists, cell-based qHTS assay (AID 1963595; active means well fitted inhibition curve with a large enough effect in the signal ratio in the repeat runs, with a control signal flat; the % refers to the signal ratio)
How it was run: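 Readout: HTRF cAMP, cAMP-d2 competing with cellular cAMP for anti-cAMP cryptate, read after 1 h. Cells: DRD2-HEK293. Conditions: 0.1 mM Ro20-1724, 12 nM quinpirole, 200 nM NKH477, 30 min RT.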
On the % scale 0 is the no-effect control and ±100 the full control effect.

CCN1CCC[C@H]1CNC(=O)c1c(O)c(Cl)cc(Cl)c1OC
active: Potency [12] 18.3 µM
inactive: Potency [1] | Potency [2] | Potency [3] | Potency [4] | Potency [5] | Potency [6] | Potency [7] | Potency [8] | Potency [9] | Potency [10] | Potency [11] | Potency [13] | Potency [14] | Potency [15] | Potency [16] | Potency [17] | Potency [18] | Potency [19]

C[Si](C)=O
inactive: activity change, negative = cytotoxicity [1] 4.07% [at 8.39 µM] | activity, positive = activation [2] -5.78% [at 8.39 µM] | activity change [3] -0.63% [at 5.22 µM, hits give high values] | activation [4] -1.56% [at 6.97 µM] | activation [5] 0.129% [at 5.23 µM] | activation [6] 3.5% [at 5.99 µM] | activation [7] 0.12% [at 5.99 µM] | activity change, negative = cytotoxicity [8] 7.59% [at 5.99 µM] | activity change, negative = cytotoxicity [9] 11.3% [at 5.99 µM] | activity change, negative = cytotoxicity [10] 1.47% [at 5.99 µM] | activation [11] -0.704% [at 5.99 µM] | activity, negative = inhibition [12] 1.83% [at 5.62 µM] | activation [13] 3.07% [at 7.02 µM] | activity, negative = inhibition [14] -3.21% [at 5.58 µM] | activation [15] 0.243% [at 6.97 µM] | activation [16] 0.463% [at 8.39 µM] | activity change, negative = inhibition [17] -3.7% [at 8.39 µM] | activity change, negative = inhibition [18] -1.43% [at 8.39 µM] | activity change, negative = inhibition [20] 6.58% [at 8.38 µM]

COc1cc(OC)nc(O[C@H](C(=O)O)C(OC)(c2ccccc2)c2ccccc2)n1
inactive: Potency [1] | Potency [2] | Potency [3] | Potency [4] | Potency [5] | Potency [6] | Potency [7] | Potency [8] | Potency [9] | Potency [10] | Potency [11] | Potency [12] | Potency [13] | Potency [14] | Potency [15] | Potency [16] | Potency [17] | Potency [18] | Potency [19] | Potency [20]

CC(=O)OCC(=O)Nc1cc(C#N)cc(NC(=O)COC(C)=O)c1Cl
inactive: Potency [1] | Potency [2] | Potency [3] | Potency [4] | Potency [5] | Potency [6] | Potency [7] | Potency [8] | Potency [9] | Potency [10] | Potency [11] | Potency [12] | Potency [13] | Potency [14] | Potency [15] | Potency [16] | Potency [17] | Potency [18] | Potency [20]

C=C(C)C(=O)OCCCCCCOC(=O)C(=C)C
inactive: Potency [1] | Potency [2] | Potency [3] | Potency [4] | Potency [5] | Potency [6] | Potency [7] | Potency [8] | Potency [9] | Potency [10] | Potency [11] | Potency [12] | Potency [13] | Potency [14] | Potency [15] | Potency [16] | Potency [17] | Potency [18] | Potency [20]

O=S(=O)(O)c1cccc(S(=O)(=O)O)c1
inactive: Potency [1] | Potency [2] | Potency [3] | Potency [4] | Potency [5] | Potency [6] | Potency [7] | Potency [8] | Potency [9] | Potency [10] | Potency [11] | Potency [12] | Potency [13] | Potency [14] | Potency [15] | Potency [16] | Potency [17] | Potency [18] | Potency [20]

CCCCCCCCCCCCCCC(=O)NC(CO)CCCCCCCCCCCCCC (configuration not stated)
inactive: Potency [1] | Potency [2] | Potency [3] | Potency [4] | Potency [5] | Potency [6] | Potency [7] | Potency [8] | Potency [9] | Potency [10] | Potency [11] | Potency [12] | Potency [13] | Potency [14] | Potency [15] | Potency [16] | Potency [17] | Potency [18] | Potency [20]

O=C(c1ccc2c(c1)C(=O)OC2=O)c1ccc2c(c1)C(=O)OC2=O
inactive: Potency [1] | Potency [2] | Potency [3] | Potency [4] | Potency [5] | Potency [6] | Potency [7] | Potency [8] | Potency [9] | Potency [10] | Potency [11] | Potency [12] | Potency [13] | Potency [14] | Potency [15] | Potency [16] | Potency [17] | Potency [18] | Potency [19]

O=C(O)/C=C/c1ccccc1
inactive: Potency [1] | Potency [2] | Potency [3] | Potency [4] | Potency [5] | Potency [6] | Potency [7] | Potency [8] | Potency [9] | Potency [10] | Potency [11] | Potency [12] | Potency [13] | Potency [14] | Potency [15] | Potency [16] | Potency [17] | Potency [18] | Potency [19] | Potency [20]

CC(C)(O)C(=O)O
inactive: Potency [1] | Potency [2] | Potency [3] | Potency [4] | Potency [5] | Potency [6] | Potency [7] | Potency [8] | Potency [9] | Potency [10] | Potency [11] | Potency [12] | Potency [13] | Potency [14] | Potency [15] | Potency [16] | Potency [17] | Potency [18] | Potency [19] | Potency [20]

CCC(O)CO (configuration not stated)
inactive: Potency [1] | Potency [2] | Potency [3] | Potency [4] | Potency [5] | Potency [6] | Potency [7] | Potency [8] | Potency [9] | Potency [10] | Potency [11] | Potency [12] | Potency [13] | Potency [14] | Potency [15] | Potency [16] | Potency [17] | Potency [18] | Potency [19] | Potency [20]

CC(=O)O[C@H](CC(=O)[O-])C[N+](C)(C)C
inactive: Potency [1] | Potency [2] | Potency [3] | Potency [4] | Potency [5] | Potency [6] | Potency [7] | Potency [8] | Potency [9] | Potency [10] | Potency [11] | Potency [12] | Potency [13] | Potency [14] | Potency [15] | Potency [16] | Potency [17] | Potency [18] | Potency [19]
